The values below come from PubChem BioAssay AID504690 (Sanford-Burnham Center for Chemical Genomics, 2011).

Broadly, the inhibition is the change of the read-out against control, counted positive when it falls.

Among all 350,000 compounds or so, about 2,700 (0.77%) were called active.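 Rule for the calls: active = inhibition reaching at least a set limit at 20 µM in the primary screen (cut at about 59% in these data); inactive = the rest.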 What follows is part of a selection rich in actives, with near analogues and random picks from the rest.

The experiment deals with glucose-6-phosphate dehydrogenase-6-phosphogluconolactonase (Plasmodium falciparum 3D7). Kind of experiment: PfG6PD enzyme inhibitors, primary screen, biochemical, fluorescence intensity, uHTS (AID 504690).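 Note: 0% = DMSO wells with substrate and 100% = DMSO wells lacking glucose-6-phosphate.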 As to conditions: PfGluPho enzyme, NADPH resazurin-diaphorase fluorescence; at 20 µM; hits give high values. (The colour change of resazurin is a common sign of viable cells or microbes.)
For `Cc1noc(C)c1C(=O)OC(C)C(=O)Nc1ccc2c(c1)OCO2` (centres undefined), the inhibition is 7.92% (inactive).

Regarding `CCOc1ccc(S(=O)(=O)N2CCCC(C(=O)N3CCC(C(N)=O)CC3)C2)cc1Cl` (centres undefined), the inhibition was -4.54% (inactive).

Consider `O=C1CSC(=S)N1c1ccc(O)cc1`, for which the inhibition is -5.81% (inactive).

`CCSc1nnc(NC(=O)c2ccc(C)cc2)s1`: the inhibition was 92.9% (active).

Regarding `O=[N+]([O-])c1ccc(N2CCN(c3ccc(O)cc3)CC2)c(Cl)c1`, the inhibition is 61.5% (active). To `O=C(Cc1ccccc1)N/N=C/c1ccc(Cl)cc1Cl` belongs 8.79% (inactive). As for `COc1cc(C(=O)CCc2ccc3c(c2)OCO3)cc(OC)c1OC`, the inhibition was 31.9% (inactive). As to `Clc1ccc(Nc2ccc3ccccc3n2)cc1`, the inhibition is 31.9% (inactive). The same measure for `O=C(CCC(=O)OCC(F)(F)C(F)F)NCc1ccccc1`: 1.98% (inactive). Consider `Cc1ccc(-c2nc3ccc(Cl)cn3c2Cc2ccccc2)cc1`, for which the inhibition was 87.1% (active). On to `Cn1c(-c2sc3cc(C(F)(F)F)cnc3c2-c2ccccc2)n[nH]c1=S`, for which the inhibition is 27.8% (inactive). The same measure for `COc1ccc(Cl)cc1NC(=O)COc1ccc2c(c1)OCO2`: -7.15% (inactive); for `S=C(NN=Cc1ccccn1)Nc1ccccn1`: 64% (active).

`CC1(c2ccc3ccccc3c2)NC(=O)N(CC(N)=O)C1=O` (centres undefined): the inhibition was -14% (inactive). To `COc1cccc(NC(=O)COC(=O)/C=C/c2ccco2)c1` belongs 17.7% (inactive); to `S=C(Nc1cccnc1)Nc1ccccn1`, 7.51% (inactive). `COc1ccc(-n2cnc3cc(NCc4ccco4)ccc32)cc1`: the inhibition is 23.7% (inactive). For `O=C(OCc1cn([C@@H]2C[C@H](c3ccc(Cl)cc3)N(Cc3cccs3)C[C@H]2O)nn1)c1ccccc1`, the inhibition is 11.3% (inactive). With `COc1ccc(Nc2ncnc3sc(C)cc23)cc1`, the inhibition was 4.18% (inactive). The same measure for `O=C(CN(CC1CCCO1)C(=O)CNS(=O)(=O)c1ccc(F)cc1)NCc1ccco1` (centres undefined): 9.81% (inactive). Turning to `O=S1(=O)N=C(N(CCO)/N=C/c2ccccc2F)c2ccccc21`, the inhibition is -22.8% (inactive).

`COc1ccc(CCn2c(NN=C3CCCC3)nc3c2c(=O)[nH]c(=O)n3C)cc1`: the inhibition is 77.3% (active). Turning to `COc1ccc(Cl)cc1NC(=O)CN(C)C(=O)CCCc1c[nH]c2ccccc12`, the inhibition is 78.4% (active). On to `COc1ccc(OC)c(/C=C/C(=O)c2ccc3c(c2)OCO3)c1`, for which the inhibition is 2.18% (inactive). To `Cc1cccc(N2C(=O)N3[C@H](c4ccc(F)cc4)[C@@H]4C(=O)N(C5CCCCC5)C(=O)[C@@H]4[C@]3(Cc3ccccc3)C2=O)c1` belongs -21.6% (inactive); to `COc1cccc(C(=O)Nc2nnc(S(=O)(=O)N3CCOCC3)s2)c1`, 97.7% (active); to `O=C(Nc1ccc(N2CCOCC2)c(Cl)c1)c1ccc(S(=O)(=O)N2CCOCC2)cc1`, 0.32% (inactive).

As to `CC(C)(C)NS(=O)(=O)CC12CCC(CC1=O)C2(C)C` (centres undefined), the inhibition was -13.3% (inactive). For the compound `COc1ccc(-c2c(C)cc3oc(=O)cc(-c4ccccc4)c3c2C)cc1C=O`, the inhibition was 1.07% (inactive).
